Results published in PubChem BioAssay (NCATS).
Results filed as inconclusive are left out. A call without a number means that no potency is given here. Active and inactive are the calls of the source. The call rests on the fitted dose curve; in most records, active means well fitted cell-killing curve with a large enough effect; inconclusive means small, poorly fitted or top-dose-only effect, or effect the other way; inactive means flat fitted curve, though single readings scatter.

Tested on: C33A
Assay: Primary qHTS to identify gynecologic anti-cancer compounds using libraries of approved drugs and bioactive compounds (AID 1345084); further: nearly all actives have a fitted effect of over 55% in size
Settings: Gynecologic cancer cell panel viability, ATPlite luminescence, 48 h; series mostly up to 57.5 µM
Procedure, shortened: (§1)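 Five-point cytotoxicity, 48 h drug exposure at 37 C, 5% CO2, on cells seeded 16 h beforehand. ATP content read by ATPlite luminescence.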
Potency means the concentration at half of the fitted maximal effect.

| SMILES | Potency |
| --- | --- |
| O=C(NNc1ccccc1)c1ccncc1 | inactive |
| COc1ccccc1NC(=O)Nc1ccc2ccccc2c1 | inactive |
| COc1cc(O)c(C(=O)CCc2ccc(O)cc2)c(O[C@@H]2O[C@H](CO)[C@@H](O)[C@H](O)[C@H]2O)c1 | inactive |
| COc1ccc(Cl)cc1[C@@]1(F)C(=O)Nc2cc(C(F)(F)F)ccc21 | inactive |
| CN(CCCNC(=O)c1ccc2nc3c(c(Cl)c2c1)CCCC3)Cc1ccccc1 | inactive |
| Cc1ccc2c(Nc3ccc(Cl)cc3)nccc2c1Nc1ncccc1-c1ncnc2nc[nH]c12 | inactive |
| O=C(NCc1ccc(Oc2ccccc2)cc1)c1nc(-c2cc(Br)c(O)c(Br)c2)no1 | inactive |
| CCN(CC)c1ccc(C(=C2C=CC(=[N+](CC)CC)C=C2)c2cc(S(=O)(=O)O)ccc2S(=O)(=O)[O-])cc1 | 10 µM (active) |
| O=C(Nc1ccc(F)cc1)N1CCc2ccccc2C1c1ccc(C(F)(F)F)cc1 (stereo not drawn) | inactive |
| CC(C)(C)c1ccc(-c2nc3ccccc3[nH]2)cc1 | 1.26 µM (active) |
| C=C(C)C(=O)OC1[C@@H]2C(=C)C(=O)O[C@@H]2C[C@@H](C)[C@@H]2C=CC(=O)[C@@]12C (stereo partly drawn) | inactive |
| COc1cc2ncnc(Nc3ccc(Oc4ccccc4)cc3)c2cc1OC | inactive |
| CC1CCC2C(=CCC(O)C2(C)C)C1(C)Cc1c(O)cc(CO)c(C=O)c1O (stereo not drawn) | inactive |
| CC1(C)CC23[C@@H]4CC(=O)[C@@H]2COC(=O)[C@@H]3CC[C@H]41 | inactive |
| CCN1CCN(Cc2ccc(-c3cc4c(NC(C)c5ccccc5)ncnc4[nH]3)cc2)CC1 (stereo not drawn) | inactive |
| CN1CCN(C(=O)c2ccc(Nc3nccc(-c4cccs4)n3)cc2Cl)CC1 | inactive |

| SMILES | Potency |
| --- | --- |
| Cn1cnc(-c2nccc3c(=O)[nH]c(OCCCC(F)(F)F)nc23)c1 | inactive |
| CC(C)[C@@H](C)/C=C/[C@@H](C)[C@H]1CC[C@H]2C3=CC=C4C[C@@H](O)CC[C@]4(C)C3=CC[C@]12C | inactive |
| OCC(Cc1ccccc1)Nc1nc(Oc2ccc3c(c2)CCC3)nc2c1ncn2Cc1ccc(-c2ccccc2)cc1 (stereo not drawn) | inactive |
| Cc1[nH]c(/C=C2\C(=O)Nc3ccc(F)cc32)c(C)c1C(=O)NC[C@H](O)CN1CCOCC1 | inactive |
| CCN(CCCOc1ccc2c(Nc3cc(CC(=O)Nc4cccc(F)c4)[nH]n3)ncnc2c1)CCOP(=O)(O)O | inactive |
| CCCCn1c(-c2ccccc2)nc(-c2ccccc2)c1CN(Cc1ccc2c(c1)OCO2)Cc1ccc2c(c1)OCO2 | inactive |
| Cc1ccc(C2(COC(=O)C(C)C)CO2)c(OC(=O)C(C)C)c1 (stereo not drawn) | inactive |
| CCC(C)n1cc(C)c2c(C(=O)NCc3c(C)cc(C)[nH]c3=O)cc(-c3ccc(N4CCNCC4)nc3)cc21 (stereo not drawn) | inactive |
| Cn1nccc1Nc1nccc(-c2ccn([C@H](CO)c3ccc(Cl)c(F)c3)c(=O)c2)n1 | inactive |
| COc1cc2ncnc(Oc3cccc(NC(=O)Nc4cc(C(C)(C)C(F)(F)F)on4)c3)c2cc1OC | inactive |
| Nc1ncnc2c1ncn2[C@@H]1O[C@H](CO)C[C@H]1O | inactive |
| O=[N+]([O-])c1ccc(-[n+]2nc(-c3ccccc3)nn2-c2ccc(I)cc2)cc1 | inactive |
| Cc1ccc(C(=O)N2CCN(c3ccc([N+](=O)[O-])cc3)CC2)cc1Cl | inactive |
| CC(=O)N1c2ccc(-c3ccc(C(=O)O)cc3)cc2C(Nc2ccc(Cl)cc2)CC1C (stereo not drawn) | inactive |
| C=C1/C(=C/C=C2\CCC[C@]3(C)[C@@H]([C@H](C)/C=C/C(=O)C4CC4)CC[C@@H]23)C[C@@H](O)C[C@@H]1O | inactive |

Tested on: CAOV3
Assay: as above
Settings: Gynecologic cancer cell panel viability, ATPlite luminescence, 48 h; series mostly up to 57.5 µM
Procedure, shortened: as §1

| SMILES | Potency |
| --- | --- |
| O=C(NNc1ccccc1)c1ccncc1 | inactive |
| COc1ccccc1NC(=O)Nc1ccc2ccccc2c1 | inactive |
| COc1cc(O)c(C(=O)CCc2ccc(O)cc2)c(O[C@@H]2O[C@H](CO)[C@@H](O)[C@H](O)[C@H]2O)c1 | inactive |
| CCOC(=O)c1cnn(-c2ccc(NC(=O)C(Cl)=C(Cl)Cl)cc2)c1C(F)(F)F | 6.31 µM (active) |
| COc1ccc(Cl)cc1[C@@]1(F)C(=O)Nc2cc(C(F)(F)F)ccc21 | inactive |
| CN(CCCNC(=O)c1ccc2nc3c(c(Cl)c2c1)CCCC3)Cc1ccccc1 | inactive |
| O=C(NCc1ccc(Oc2ccccc2)cc1)c1nc(-c2cc(Br)c(O)c(Br)c2)no1 | inactive |
| CCN(CC)c1ccc(C(=C2C=CC(=[N+](CC)CC)C=C2)c2cc(S(=O)(=O)O)ccc2S(=O)(=O)[O-])cc1 | 28.2 µM (active) |
| O=C(Nc1ccc(F)cc1)N1CCc2ccccc2C1c1ccc(C(F)(F)F)cc1 (stereo not drawn) | inactive |
| CC(C)(C)c1ccc(-c2nc3ccccc3[nH]2)cc1 | 0.891 µM (active) |
| C=C(C)C(=O)OC1[C@@H]2C(=C)C(=O)O[C@@H]2C[C@@H](C)[C@@H]2C=CC(=O)[C@@]12C (stereo partly drawn) | inactive |
| COc1cc2ncnc(Nc3ccc(Oc4ccccc4)cc3)c2cc1OC | 31.6 µM (active) |
| CC1CCC2C(=CCC(O)C2(C)C)C1(C)Cc1c(O)cc(CO)c(C=O)c1O (stereo not drawn) | inactive |
| CC1(C)CC23[C@@H]4CC(=O)[C@@H]2COC(=O)[C@@H]3CC[C@H]41 | inactive |
| CN1CCN(C(=O)c2ccc(Nc3nccc(-c4cccs4)n3)cc2Cl)CC1 | inactive |
| Cn1cnc(-c2nccc3c(=O)[nH]c(OCCCC(F)(F)F)nc23)c1 | inactive |
| CC(C)[C@@H](C)/C=C/[C@@H](C)[C@H]1CC[C@H]2C3=CC=C4C[C@@H](O)CC[C@]4(C)C3=CC[C@]12C | inactive |
| O=C1c2c(O[C@@H]3O[C@H](CO)[C@@H](O)[C@H](O)[C@H]3O)cc(O)cc2OC1(O)Cc1ccc(O)cc1 (stereo partly drawn) | 10 µM (active) |
| CCCCn1c(-c2ccccc2)nc(-c2ccccc2)c1CN(Cc1ccc2c(c1)OCO2)Cc1ccc2c(c1)OCO2 | inactive |
| Cc1ccc(C2(COC(=O)C(C)C)CO2)c(OC(=O)C(C)C)c1 (stereo not drawn) | inactive |
| Cn1nccc1Nc1nccc(-c2ccn([C@H](CO)c3ccc(Cl)c(F)c3)c(=O)c2)n1 | inactive |
| COc1cc2ncnc(Oc3cccc(NC(=O)Nc4cc(C(C)(C)C(F)(F)F)on4)c3)c2cc1OC | inactive |
| O=[N+]([O-])c1ccc(-[n+]2nc(-c3ccccc3)nn2-c2ccc(I)cc2)cc1 | 11.2 µM (active) |
| O=C(NC(NC(=S)Nc1ccc(F)c([N+](=O)[O-])c1)C(Cl)(Cl)Cl)C(c1ccccc1)c1ccccc1 (stereo not drawn) | inactive |
| Cc1ccc(C(=O)N2CCN(c3ccc([N+](=O)[O-])cc3)CC2)cc1Cl | inactive |
| CC(=O)N1c2ccc(-c3ccc(C(=O)O)cc3)cc2C(Nc2ccc(Cl)cc2)CC1C (stereo not drawn) | inactive |
| C=C1/C(=C/C=C2\CCC[C@]3(C)[C@@H]([C@H](C)/C=C/C(=O)C4CC4)CC[C@@H]23)C[C@@H](O)C[C@@H]1O | inactive |
